Records with an inconclusive call do not appear. The source made the active and inactive calls. Calls come from the whole dose curve; as a rule, active = well fitted cell-killing curve with a large enough effect; inconclusive = small, poorly fitted or top-dose-only effect; inactive = no such curve, though single readings can be large or run the other way.
experiment: qHTS of pediatric cancer cell lines to identify multiple opportunities for drug repurposing: Primary screen for A673 cells (AID 1347092); conditions: A673 Ewing sarcoma viability, CellTiter-Glo ATP luminescence, 48 h; series mostly up to 46 µM; note: nearly all actives have a fitted effect of over 45% in size
Description: Drug repurposing or repositioning has been offered as a strategy for drug development in oncology programs. This approach has special potential for childhood cancers and other rare or orphan diseases, where the expected return on new drug development has been a disincentive to pharmaceuticals. […] In this project we exploit the poly-pharmacology of drugs to discover new indications via phenotypic screening of a panel of 19 well-characterized cell lines derived from solid tumors seen in children and adolescents. The goal is to identify approved drugs with previously unrecognized anticancer properties that has the potential to reveal new mechanisms and biological processes involved in carcinogenesis or drug resistance. We employed a titration-based paradigm (quantitative high-throughput screening or qHTS), where all compounds were tested at multiple concentrations for their effect on cell viability. Concentration-response curves (CRCs) were derived directly from the primary screen, and both potency and efficacy values were used to identify compounds with robust bioactivity profiles. We screened the NIH Chemical Genomics Center (NCGC) Pharmaceutical Collection (NPC) and Mechanism Interrogation Plate (MIPE) small molecule collections of approved and investigational compounds against these cell lines; and measured metabolically active cells after 48 hours of compound treatment as a proxy for cell viability. […] Assay Submitter: Nathalia J. Martinez, National Center for Advancing Translational Sciences, National Institutes of Health, Rockville, MD, USA; email: natalia.martinez@nih.gov. Shen, M et al. Quantitative high-throughput phenotypic screening of pediatric cancer cell lines identifies multiple opportunities for drug repurposing. Oncotarget 2017 Dec 19;9(4):4758-4772. PMID 29435139.
The cells were obtained from University of North Carolina (UNC), Pediatric Preclinical Testing Program (PPT), and Coriell Institute (CI). qHTS cell viability assay: Cells were assayed in growth media at a density of 500-1,000 cells/well. Five microliters of cells were dispensed into 1,536-well, white, solid-bottom, TC-treated plates (Greiner Bio One) using a multidrop dispenser and incubated at 37 degrees C, 5% CO2, under a humidified atmosphere for 5 hours. Twenty-three nanoliters of compounds and controls (neutral control DMSO or positive control bortezomib at final concentration of 2.3 uM) were subsequently transferred by Kalypsys pintool. For primary screens, the MIPE collection was tested at 11-point dilutions (final concentrations range from 0.78 nM to 46 µM) and the NPC collection at 8-point dilutions (final concentrations range from 0.59 nM to 46 µM). Compounds tested in follow-up screens were assayed at 11-point dilutions. Cells were incubated for 48 hours, followed by addition of 3 uL of CellTiter-Glo (Promega). After a 15min incubation at room temperature, samples were analyzed for luminescence intensity using a ViewLux High-throughput CCD imager equipped with clear filters.
% is set by controls: 0 for no effect and ±100 for the full control effect.

Compound	outcome	activity change, negative = cytotoxic
CC(C)C[C@@H](N)C(=O)O	inactive	–
C[C@H]1COc2c(C3(N)CC3)c(F)cc3c(=O)c(C(=O)O)cn1c23	inactive	–
COc1ccc(C(=O)NCc2ccc(OCCN(C)C)cc2)cc1OC	inactive	–
NC(N)=NCCN1CCCCCCC1	–	2.24% [at 0.597 µM] (inactive)
O=c1[nH]c(=O)c2ccccc2o1	inactive	–
O=C(Cn1ccnc1[N+](=O)[O-])NCCO	inactive	–
CCN(CC)C(=O)c1cccc(C)c1	inactive	–
CC(=O)Oc1cccc(O)c1	inactive	–
CC(C)(C)NCC(O)COc1cccc2c1CCC(=O)N2 (stereo not given)	inactive	–
Cc1cccc(C)c1NC(=O)CC12CCCN1CCC2	inactive	–
Cc1cc(=O)[nH]c(=S)[nH]1	inactive	–
CC1CCN(CCCC(=O)c2ccc(F)cc2)CC1	inactive	–
C/C=C/C(=O)N(CC)c1ccccc1C	inactive	–
O=C1c2ccccc2S(=O)(=O)N1CCCCN1CCN(c2ncccn2)CC1	inactive	–
CC(=O)Nc1cccc(O)c1	inactive	–
NC(=O)NC1NC(=O)NC1=O (stereo not given)	inactive	–
COc1nccnc1NS(=O)(=O)c1ccc(N)cc1	inactive	–
CC(=O)N1C[C@H](O)C[C@H]1C(=O)O	inactive	–
C=CCNC(N)=S	inactive	–
CC(C)(C)C(=O)OCOC(=O)[C@@H]1N2C(=O)[C@@H](NC(=O)[C@H](N)c3ccccc3)[C@H]2SC1(C)C	inactive	–

Compound	outcome	activity change, negative = cytotoxic
CC(=O)OCC(COC(C)=O)OC(C)=O	inactive	–
CCOC(N)=O	inactive	–
O=C(O)CCC(=O)O	inactive	–
Cc1c(C(=O)NCCO)[n+](=O)c2ccccc2n1[O-]	inactive	–
O=C1c2ccccc2C(=O)C1c1ccc(Br)cc1	inactive	–
CCN(CC)S(=O)(=O)c1ccc(C(=O)O)cc1	inactive	–
NS(=O)(=O)c1ccc(NC(=O)CCC(=O)O)cc1	inactive	–
C=CCSCC1Nc2cc(Cl)c(S(N)(=O)=O)cc2S(=O)(=O)N1 (stereo not given)	inactive	–
C[C@@H]1CCC[C@H](C)N1	inactive	–
CCCCCCCCCCC(CO)CCCCCCCC (stereo not given)	inactive	–
CN1C[C@@H]2C[C@H]1CN2c1cc2c(cc1F)c(=O)c(C(=O)O)cn2C1CC1	inactive	–
O=c1[nH]cnc2nc[nH]c12	inactive	–
O=C(/C=C/c1ccc(O)c(O)c1)O[C@@H]1C[C@@](OC(=O)/C=C/c2ccc(O)c(O)c2)(C(=O)O)C[C@@H](O)[C@@H]1O	inactive	–
Cc1c(Cn2ccnc2)c2ccccc2n1CCC(=O)O	inactive	–
CC(C)c1cc2c(cc1S(=O)(=O)O)[C@@]1(C)CCC[C@@](C)(C(=O)O)[C@@H]1CC2	inactive	–
Cc1ncc(CO)c(CN)c1O	inactive	–
CCCCCCCC(=O)OCC(COC(=O)CCCCCCC)OC(=O)CCCCCCC	inactive	–
Cc1cc(OI)c(C(C)C)cc1-c1cc(C(C)C)c(OI)cc1C	inactive	–
FC(F)(F)C(Cl)Br (stereo not given)	inactive	–
Cn1cc(C(=O)[C@@H]2CCc3nc[nH]c3C2)c2ccccc21	inactive	–

Source: PubChem BioAssay (NCATS)
